Measured values from PubChem BioAssay (NCATS).
Active and inactive are the calls of the source. No rule for the calls is given here.

Test system: HIV-1 nucleocapsid protein NCp7 (binding to TG oligonucleotide)
Test: HIV Nucleocapsid (AID 346);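 also: potency is for inhibitors that block NC binding and lower polarization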
Details: HIV-1 NC / fluorescein-TGTGTGTG probe, fluorescence polarization
Method in brief: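 Fluorescence polarization binding of 100 nM HIV-1 NC to 10 nM fluorescein-labelled TG4xF oligonucleotide. Buffer was Hepes pH 7.5 with 250mM NaCl, 1uM ZnCl2, TCEP and 2-mercaptoethanol. Compounds were incubated 1 hr at room temperature before the read.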
Potency is read from the fitted curve at half-maximal effect.

Row | Compound | Potency
1 | N#Cc1ccc(CN2CCC3(CC2)CCN(C(=O)c2cnccn2)CC3)cc1 | > 20 µM (inactive)
2 | COc1cccc(Cn2c(=O)c(-c3cccs3)nc3cnc(Nc4cccc(OC)c4)nc32)c1 | > 20 µM (inactive)
3 | COCCn1c(=O)c(-c2ccc(Cl)cc2)nc2cnc(Oc3cccc(Cl)c3)nc21 | > 20 µM (inactive)
4 | COc1cccc(Nc2ncc3nc(-c4ccc(Cl)cc4)c(=O)n(C4CC4)c3n2)c1 | > 4 µM (inactive)
5 | CN1CCN(c2ncc3nc(CCc4ccccc4)c(=O)n(Cc4ccc(F)cc4)c3n2)CC1 | > 20 µM (inactive)
6 | Cc1cnc(CNc2cc(-c3cccc(NS(C)(=O)=O)c3)ncn2)cn1 | > 20 µM (inactive)
7 | COc1ccccc1CNc1cc(-c2ccoc2)ncn1 | > 20 µM (inactive)
8 | COc1ccc(C(=O)N2CCC3(CCCN(Cc4ccccc4)C3)CC2)cc1 | > 20 µM (inactive)
9 | COc1ccc(-n2c(=O)c(-c3cc(F)cc(F)c3)nc3cnc(N4CCOCC4)nc32)cc1 | > 20 µM (inactive)
10 | CN(C)C(=O)c1ccc(-c2nccc(N(C)Cc3ccco3)n2)cc1 | > 20 µM (inactive)
11 | Cc1nc2cnc(N3CCOCC3)nc2n(Cc2cccs2)c1=O | > 20 µM (inactive)
12 | COc1ccc(CNc2ccnc(-c3cccc(NS(C)(=O)=O)c3)n2)c(OC)c1 | > 20 µM (inactive)
13 | COc1cccc(Cn2c(=O)c(-c3cccc(C#N)c3)nc3cnc(OC)nc32)c1 | > 20 µM (inactive)
14 | COc1ccc(-c2nc3cnc(N(C)C)nc3n(C[C@H]3CCCO3)c2=O)cc1 | > 20 µM (inactive)
15 | CN(C)c1ccc(-c2ccc3ncnc(-n4ccnc4)c3c2)cc1 | > 20 µM (inactive)
16 | CN(C)Cc1ccccc1-c1ccc2ncnc(NC3CCNCC3)c2c1 | > 20 µM (inactive)
17 | CN(C)c1ncc2nc(-c3cccs3)c(=O)n(-c3ccccc3)c2n1 | > 4 µM (inactive)
18 | CNc1ncncc1-c1ccccc1OC | > 20 µM (inactive)
19 | COCC(=O)N1CCC2(CC1)CN(c1ccc(-c3ccccc3)cc1)C2 | > 20 µM (inactive)
20 | Cc1noc(C)c1-c1nccc(N2CCN(C)CC2)n1 | > 20 µM (inactive)

Row | Compound | Potency
21 | N#Cc1cccc(NC(=O)N2CCCC3(CCN(C(=O)c4cnccn4)CC3)C2)c1 | > 20 µM (inactive)
22 | O=S(=O)(c1ccccc1)N1CCC2(CCCN(c3ncccn3)C2)CC1 | > 20 µM (inactive)
23 | CN(C)Cc1ccccc1-c1ccc2ncnc(NC3CC3)c2c1 | > 20 µM (inactive)
24 | COc1ccccc1CNc1ncnc2ccc(-c3ccccc3CN(C)C)cc12 | > 20 µM (inactive)
25 | COc1cccc(Cn2c(=O)c(-c3ccccc3)nc3cnc(N(C)C)nc32)c1 | > 20 µM (inactive)
26 | COc1ccccc1CNc1nc(-c2ccc(N(C)C)cc2)nc2ccccc12 | > 20 µM (inactive)
27 | N#CCCn1c(=O)c(-c2cc(F)cc(F)c2)nc2cnc(OCc3ccccc3)nc21 | > 20 µM (inactive)
28 | O=C(Nc1cccc(F)c1)N1CCCC2(CCN(C(=O)c3ccco3)CC2)C1 | > 20 µM (inactive)
29 | CN(C)c1ncc2ncc(=O)n(CCC#N)c2n1 | > 20 µM (inactive)
30 | COCCn1c(=O)c(C)nc2cnc(N(C)C)nc21 | > 20 µM (inactive)
31 | COc1ccc(-c2nc3cnc(Nc4ccccc4)nc3n(CCC#N)c2=O)cc1 | 2.04 µM (active)
32 | O=c1c(-c2ccc(F)cc2)nc2cnc(Oc3ccccc3)nc2n1C[C@H]1CCCO1 | > 20 µM (inactive)
33 | O=C(Oc1ccccc1)N1CCC2(CCCN(c3ncccn3)C2)CC1 | > 20 µM (inactive)
34 | COc1ccc(Nc2ncc3nc(-c4cccs4)c(=O)n(Cc4cccc(OC)c4)c3n2)cc1 | 16 µM (inactive)
35 | Cc1cnc(CNc2cc(-c3ccccc3CN(C)C)ncn2)cn1 | > 20 µM (inactive)
36 | CS(=O)(=O)N1CCC2(CC1)CN(c1ccncc1)C2 | > 4 µM (inactive)
37 | N#Cc1ccc(CN2CCCC3(CCN(C(=O)c4ccco4)CC3)C2)cc1 | > 20 µM (inactive)
38 | Cc1cnc(CNc2nc(-c3cccc(NS(C)(=O)=O)c3)nc3ccccc23)cn1 | > 20 µM (inactive)
39 | Cc1cnc(CNc2nc(-c3ccccc3C(F)(F)F)nc3ccccc23)cn1 | > 20 µM (inactive)
40 | Cn1cccc1C(=O)N1CCC2(CC1)CN(C(=O)Nc1cccc(F)c1)C2 | > 20 µM (inactive)
